Assay outcomes (PubChem BioAssay)
In the library only some 4.6% were active in any assay of this set; here they are far more common.
SKKanGAS inh = inhibitors of SKKanGAS S. pyogenes growth in kanamycin (SK-promoter or general growth effect); inhibition, % at 7.5 µM; hit rate 1.3% among 300,000; AID 1662; BacTiter-Glo, 6 h;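 active means mean replicate score, as percent of positive control median, at least 50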;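 further: strain carries kanamycin resistance gene driven by streptokinase promoter and grows in 40 µg/ml kanamycin; loss of luminescence reflects streptokinase promoter inhibition or plain growth inhibition; 0% = median of DMSO wells and 100% = positive control at its reference dose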
NLRP3 yeast inh = inhibitors of NALP3 inflammasome in yeast; Yeast reconstituted NLRP3/ASC/caspase-1, beta-gal luminescence, 24 h; inhibition, % at 10 µM; hit rate 0.39% among 330,000; AID 2825;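 active means inhibition of 50% or more; inactive means inhibition below 50%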;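 further: plate controls were induced DMSO wells for no effect and uninduced yeast grown without galactose for full effect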
PfHsp90 set2 = inhibits growth of yeast expressing Plasmodium falciparum Hsp90. S. cerevisiae expressing PfHsp90, BacTiter-Glo ATP, 48 h; yeast lacking PDR1 and PDR3 efflux regulators. inhibition, % at 9.4 µM. hit rate 0.32% among 310,000. AID 504621;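 active means every replicate shows inhibition above about 80%, whatever the replicate mean, limit read from the data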;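 further: 0% = DMSO neutral controls and 100% = 20 µM radicicol positive controls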
TIM10 inh = growth inhibitors of TIM10 yeast strain | S. cerevisiae TIM10 strain growth, BacTiter-Glo luminescence, 24 h | inhibition, % at 10 µM | hit rate 1.4% among 330,000;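 active means inhibition of 40% or more at the single tested concentration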;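 further: wild-type TIM10 isogenic control strain grown at permissive 25 °C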
tim23-1 inh = growth inhibitors of tim23-1 mutant yeast; S. cerevisiae tim23-1 growth, BacTiter-Glo luminescence, 24 h; inhibition, % at 20 µM; hit rate 1.3% among 330,000;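 active means growth inhibition of the mutant yeast at or above 50%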;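 further: temperature-sensitive mutant grown at 25 °C; plate controls were DMSO-treated mutant yeast for no effect and medium wells lacking yeast for full effect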
tim10-1 inh = inhibits growth of tim10-1 mutant yeast | S. cerevisiae tim10-1 ts strain growth, BacTiter-Glo, 24 h | inhibition, % at 20 µM | hit rate 2.2% among 330,000;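 active means inhibition of at least 40%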;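 further: mutant grown at 25 °C; 0% = DMSO wells with yeast and 100% = wells holding no yeast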
tim23-1 confirm = confirmation of tim23-1 mutant yeast growth inhibitors; AID 463218; shares compounds with tim23-1 inh; hit rate 83% among 4,400; inhibition, % at 20 µM; S. cerevisiae tim23-1 growth, BacTiter-Glo luminescence, 24 h;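 active means inhibition above about 39% in either of two replicate wells at 20 µM, limit read from the data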;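 further: temperature-sensitive tim23-1 mutant grown at 25 °C; 0% = DMSO wells with yeast and 100% = medium wells without yeast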
An asterisk follows results filed as active; . = no result given.

SMILES	SKKanGAS inh	NLRP3 yeast inh	PfHsp90 set2	TIM10 inh	tim23-1 inh	tim10-1 inh	tim23-1 confirm
Cc1ccc2c(c1)C(=O)C(=O)N2Cc1ccccc1	.	14.6	23.7	11.5	73.4*	16.6	61.5*
CCOC(=O)C(=O)NN=C(c1ccccc1)c1ccccc1	-2.6	5.9	-5.5	-2.6	-3.5	-15.0	.
CCc1ccccc1NC(=O)c1cc(=O)c2ccccc2o1	-8.3	21.2	-0.7	13.2	11.6	13.0	.
CCN=C1SC(CC(=O)Nc2sc3c(c2C#N)CCCC3)C(=O)N1CC (stereo not given)	13.9	12.0	30.3	11.0	1.1	9.4	.
COc1ccc2c(c1)-c1nc(NC(=O)c3cccs3)sc1CC2	38.5	40.8	-7.7	29.6	53.4*	38.2	48.5*
O=C(COc1ccc(/C=N/NC(=O)C(=O)N2CCCCC2)cc1)Nc1ccccc1Cl	-0.6	18.3	-1.6	13.5	10.2	13.8	.
NS(=O)(=O)OCCCc1ccc(C(F)(F)F)cc1	-6.7	12.6	-9.0	1.4	14.0	-2.7	.
CCc1ccc(/C=C2\SC(=S)N(CCCC(=O)Nc3ccccn3)C2=O)cc1	4.8	16.9	3.9	13.2	0.3	2.9	.
COc1ccc2c(c1)-c1c(ssc1=S)C(C)(C)N2	-6.7	30.5	3.3	31.3	52.8*	32.3	47.2*
Cc1ccc(NC(=O)NC(=S)NC(=O)c2ccccc2)cc1	-4.8	-1.7	-2.8	-2.1	-10.1	-18.8	.
O=C(c1ccc2ccccc2n1)N1CCN(S(=O)(=O)c2ccc(Cl)cc2)CC1	.	14.8	.	21.8	50.4*	26.9	36.0
O=C(CSc1nnc(-c2ccccn2)o1)Nc1ccccc1F	-0.9	2.8	-17.5	-10.3	-27.1	-35.8	.
O=C(CSc1nnc(CNC(=O)c2ccco2)o1)Nc1cccc(Cl)c1	-6.2	-3.0	-14.1	5.0	6.6	17.2	.
COC(=O)/C=C/c1cccc([C@H]2[C@@H]3C=CC[C@@H](C)[C@@H]3C(=O)N2Cc2ccccc2)c1	.	.	-53.9	10.8	50.8*	24.2	33.7
COc1ccccc1NS(=O)(=O)c1ccc(-c2cnc(C3CC3)o2)cc1	-14.9	18.1	-4.8	-10.7	26.3	30.5	.
Cn1c(=O)c(=O)n(C)c2cc(S(=O)(=O)NCCOc3ccccc3Cl)ccc21	0.4	17.8	4.0	-0.6	0.5	-6.4	.
Cc1ccc2nc(-c3ccc(N)cc3)sc2c1	53.9*	3.9	5.0	19.6	53.4*	13.1	57.8*
Oc1ccccc1-c1cc(-c2ccc(F)cc2)n[nH]1	0.8	20.4	6.9	25.3	67.7*	39.3	60.9*
COC(=O)C1CCN(C(=O)c2cc(-c3ccc(Cl)s3)nc3ccccc23)CC1	.	-0.8	-33.6	9.9	52.3*	15.0	52.0*
S=C1NCCOCCOCCNC(=S)N2CCOCCOCCN1CCOCCOCC2	-1.1	11.3	27.6	11.7	-12.1	0.8	.
N#Cc1ccc(CN2CCN(CC(=O)NCCc3ccc(Cl)cc3Cl)CC2)cc1	-2.2	9.0	7.9	3.7	11.0	5.2	.
O=C(NC(=S)N1CCN(c2ccccn2)CC1)c1ccco1	-15.9	12.3	-19.7	17.7	1.3	18.0	.
O=C(Nc1nnc(CCN2CCCCC2)s1)c1ccccc1Cl	-0.7	1.1	.	-22.2	14.1	2.5	.
O=C(COc1ccc(Cl)cc1Cl)NC(=O)NC1CCCC1	.	12.2	.	12.1	49.4	35.3	.
CCOc1ccc(NCc2cc3c(C(C)(C)C)nn(-c4ccccc4)c3[nH]c2=O)cc1	-7.2	46.4	103.2*	31.6	58.5*	22.4	54.8*
O=C(CSc1cccc[n+]1[O-])CSc1cccc[n+]1[O-]	16.6	6.8	7.8	-19.1	71.0*	5.3	61.3*
FC(F)Oc1ccc(/C=N/n2c(Cc3ccc(Br)cc3)n[nH]c2=S)cc1	18.6	25.8	9.7	31.0	51.0*	29.4	53.0*
CCN(CC)c1ccc(NC(=O)c2ccccc2Br)cc1S(=O)(=O)Nc1ccccc1OC	4.4	9.2	-30.5	15.3	50.4*	13.8	86.4*
